Source: PubChem BioAssay AID1272365 (Small Molecule Screening Facility, UW Madison, 2018)
Values joined by “and” are separate entries in the source; they are usually repeats but may differ in a detail not shown here. Equal values may be shown once. Screen size: about 430,000 compounds; about 2,600 (0.6%) were called active. For the sample, actives were picked, then their nearest neighbours and some compounds at random. Values without a mark were called inactive. Rule as the data show it: active = inhibition mostly above about 37% (no sharp cut-off); inactive = mostly below about 20%.

The compounds below were run on PriA–SSB C-terminal tail interaction (Klebsiella pneumoniae) (assay: inhibitors of Klebsiella pneumoniae PriA binding to SSB C-terminal tail, primary screen, biochemical, AlphaScreen (AID 1272365;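 also: plate controls were negative control peptide for no effect and reference peptide for full effect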)). Conditions: AlphaScreen SSBct-PriA binding, biotinylated peptide; at 33 µM, stronger effect = higher value.

First: O=S(=O)(CCc1ccccc1)NCC(O)c1ccoc1 (configuration not stated)
Second: Cc1cc(C(=O)OCC(=O)NCc2ccco2)c(C)n1-c1ccccc1
The inhibition of the first is lower: -25% for the first, -5.93% for the second.

Going from COc1cc(NS(=O)(=O)c2ccc(NC(=O)c3cc4c(ccc5ccccc54)oc3=O)cc2)ncn1 to O=C(c1ccccc1)c1sc(NC(=O)c2cc(-c3ccccc3)nc3ccccc23)nc1-c1ccccc1, the inhibition rises from -16% to 10%.

Compared with COC(=O)c1ccc(S(=O)(=O)NCC2(c3ccc(F)cc3)CC2)cc1, O=C(Nc1ccc(OC(F)(F)F)cc1)C(=O)Nc1ccccc1[N+](=O)[O-] is higher in inhibition: -24% for the first, 4% for the second.

Going from COc1ccc(Br)c(C(=O)NCCCc2cnoc2)c1 to Cc1cc2ncc(NC(=O)NCCOc3ccccc3)cn2n1, the inhibition falls from 4% to -12%.

First: O=[N+]([O-])c1ccccc1NN=Cc1cccc(O)c1O
Second: Cc1cc(-c2nnc(NC(=O)c3ccc(C(=O)c4ccccc4)cc3)o2)nn1C
The inhibition of the first is lower: 0.72% for the first, 3% for the second.

Going from COc1cccc(CCNC(=O)C2CS(=O)(=O)CN2C(=O)c2ccccc2)c1 (configuration not stated) to Cc1oc2ccc(OCc3ccccc3)cc2c1C(=O)NCc1ccco1, the inhibition rises from -9% to -4%.

Going from Cc1ccc(-c2cc3c(=O)n(CC(=O)Nc4ccc5c(c4)OCO5)ncn3n2)cc1C to Cc1cc(-c2nnc(NC(=O)Cc3ccccc3)o2)n(C)n1, the inhibition rises from -17% to 14%.

Going from CC(=NNC(=O)c1c(Cl)c(C)nn1C)c1cccc(NC(=O)C2CCCC2)c1 to CC(=O)c1c(C)n(-c2ccc(C)cc2)c2ccc(O)cc12, the inhibition falls from 2.34% to -0.78%.

First: Cc1cc(-c2nnc(NC(=O)C(C)C)o2)nn1C
Second: COc1cc(NC(=O)Cc2c(C)noc2C)ncn1
The inhibition of the first is higher: -2% for the first, -19% for the second.

First: COC[C@@](C)(O)CNS(=O)(=O)c1ccccc1OC
Second: CC(=O)c1c(C)n(-c2ccc(N(C)C)cc2)c2ccc(OCC(N)=O)cc12
The inhibition of the first is higher: -2% for the first, -18.2% for the second.

Cc1cc(C)c2c(n1)nn1c(NCc3ccc(Cl)cc3Cl)cc(C)nc21 showed an inhibition of -9%.

With O=[N+]([O-])c1ccccc1Nc1ccc(O)cc1 the inhibition was 46.7% (active).
CSc1ccccc1C(=O)Nc1nnc(-c2cc(C)nn2C)o1 was tested, and the inhibition was 6% and 0%.
With Cc1cc(-c2nnc(NC(=O)C(c3ccccc3)c3ccccc3)o2)nn1C the inhibition was 85% (active).
For Cc1cc(-c2nnc(NC(=O)C(c3ccccc3)c3ccccc3)o2)n(C)n1, the inhibition was 61% (active).
In the case of CCOC(=O)c1c(C)n(-c2ccc(C)cc2)c2ccc(OCC(O)CNCc3ccco3)cc12 (configuration not stated), the inhibition is reported as 69% (active).
In the case of CCOC(=O)c1c(C)n(-c2ccc(C)cc2)c2ccc(OCC(O)Cn3ccnc3)cc12 (configuration not stated), the inhibition is reported as 83% (active) and 46% (active).
